In PubChem BioAssay (Tox21):
Inconclusive results are not listed. Activity calls are given as the source filed them. Unless noted, calls come from the whole dose curve; as a rule, active = well fitted curve in the direction sought with a large enough effect in the repeat runs; inconclusive = weak or mixed curves; inactive = no such curve, though single readings can be large; an effect the other way counts as inactive or inconclusive.

What was measured:
[1] = qHTS assay to identify small molecule agonists of the peroxisome proliferator-activated receptor delta (PPARd) signaling pathway - cell viability counter screen (AID 743211); note: nearly all actives have a fitted effect of over 55% in size
Method in brief: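 Counter screen for cytotoxicity run in parallel with the PPARd reporter screen. Beta-lactamase reporter HEK293H cells exposed to compounds 17 h; ATP-based CellTiter-Glo luminescence quantified viability.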

[2] = biological target: Peroxisome proliferator-activated receptor delta (Homo sapiens) (UniProt Q03181); assay: qHTS assay to identify small molecule agonists of the peroxisome proliferator-activated receptor delta (PPARd) signaling pathway (AID 743212; calls by dose curve)
Method in brief: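 A PPARd-bla HEK293H line with beta-lactamase under an Upstream Activator Sequence is treated with compounds at 37 C. Substrate loading for 2 h at room temperature precedes the fluorescence measurement.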

[3] = qHTS assay to identify small molecule antagonists of the peroxisome proliferator-activated receptor delta (PPARd) signaling pathway - cell viability counter screen (AID 743213); note: nearly all actives have a fitted effect of over 50% in size
Method in brief: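 Viability counter-screen, qHTS format: PPARd-bla HEK293H, L165041 300 nM final, 17 h compound exposure at 37 C, CellTiter-Glo luminescence after 30 min RT.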

[4] = biological target: Peroxisome proliferator-activated receptor delta (Homo sapiens) (UniProt Q03181); assay: qHTS assay to identify small molecule antagonists of the peroxisome proliferator-activated receptor delta (PPARd) signaling pathway (AID 743215; active = well fitted inhibition curve with a large enough effect in the signal ratio in the repeat runs, not every such curve was filed as active; the % refers to the signal ratio;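 note: cells stimulated with agonist L165041 at 300 nM final during compound exposure; series mostly up to about 62 µM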)
Method in brief: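 Antagonist-mode beta-lactamase reporter screen: HEK293H cells with UAS-bla under PPARd control, stimulated by 300 nM L165041 (final) alongside test compound for 17 h at 37 C, then FRET fluorescence after 2 h substrate incubation.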

[5] = biological target: Bile acid receptor (Homo sapiens) (UniProt Q96RI1); assay: qHTS assay to identify small molecule antagonists of the farnesoid-X-receptor (FXR) signaling pathway (AID 743217; active = well fitted inhibition curve with a large enough effect in the signal ratio in the repeat runs, not every such curve was filed as active; the % refers to the signal ratio)
Method in brief: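 Beta-lactamase reporter under UAS control in HEK 293T cells; compound exposure 16 h at 37 °C in the presence of chenodeoxycholic acid (50 uM final); signal from B/G FRET substrate after 2 h at room temperature.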

[6] = biological target: Bile acid receptor (Homo sapiens) (UniProt Q96RI1); assay: qHTS assay to identify small molecule agonists of the farnesoid-X-receptor (FXR) signaling pathway (AID 743220; active = well fitted activation curve with a large enough effect in the signal ratio in the repeat runs, not every such curve was filed as active; the % refers to the signal ratio)
Method in brief: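 Beta-lactamase reporter under UAS control in GeneBLAzer FXR HEK 293T cells (5000/well) measured with LiveBLAzer FRET substrate after 2 h at room temperature. Compound exposure lasted 16 h at 37C.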

[7] = qHTS assay to identify small molecule antagonists of the farnesoid-X-receptor (FXR) signaling pathway - cell viability counter screen (AID 743221; active = well fitted cell-killing curve with a large enough effect in the repeat runs, not every such curve was filed as active; note: nearly all actives have a fitted effect of over 50% in size)
Method in brief: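 Multiplexed counter screen: viability of FXR-bla HEK 293T cells under agonist stimulation by chenodeoxycholic acid (50 uM, final) and test compound for 16 h at 37 C, measured by CellTiter-Glo luminescence in the reporter wells.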

[8] = biological target: Vitamin D3 receptor (Homo sapiens) (UniProt P11473); assay: qHTS assay to identify small molecule antagonists of the vitamin D receptor (VDR) signaling pathway (AID 743223; active = well fitted inhibition curve with a large enough effect in the signal ratio in the repeat runs, not every such curve was filed as active; the % refers to the signal ratio)
Method in brief: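 Cells carrying a VDR-driven beta-lactamase reporter (VDR-bla) were co-treated with compound and 3 nM final 1alpha,25-dihydroxyvitamin D3 for 16 h at 37C; reporter activity was measured as FRET substrate fluorescence after 2 h at room temperature.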

[9] = qHTS assay to identify small molecule agonists of the vitamin D receptor (VDR) signaling pathway - cell viability counter screen (AID 743224); note: series mostly up to about 63 µM; nearly all actives have a fitted effect of over 50% in size
Method in brief: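 VDR-bla cell line, quantitative HTS format; 16 h compound incubation (37C, 5% CO2); ATP-based CellTiter-Glo luminescence measured in the reporter assay wells.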

[10] = qHTS assay to identify small molecule antagonists of the vitamin D receptor (VDR) signaling pathway - cell viability counter screen (AID 743225); note: nearly all actives have a fitted effect of over 50% in size
Method in brief: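 HEK293T VDR-bla; cpd + 1a,25-(OH)2D3 3 nM final, 16 h 37C/5% CO2; B/G FRET substrate 2 h RT; then CellTiter-Glo 30 min RT, luminescence.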

[11] = qHTS assay to identify small molecule agonists of the NFkB signaling pathway (AID 1159509; active = well fitted curve in the direction sought with a large enough effect in the signal ratio in the repeat runs, not every such curve was filed as active; the % refers to the signal ratio; note: series mostly up to about 61 µM)
Method in brief: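 ME-180 NFkB-bla, 2,000 cells/well, overnight plating; cpd pinned in DMSO, 5 h 37 C; B/G FRET substrate 1.5 h RT; ex 405, em 460/530 nm.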

[12] = qHTS assay to identify small molecule agonists of the endoplasmic reticulum stress response signaling pathway (AID 1159516; active = well fitted activation curve with a large enough effect in the signal ratio in the repeat runs, not every such curve was filed as active; the % refers to the signal ratio)
Method in brief: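 ER stress element reporter (bla) in HeLa. 1,500 cells/well, overnight attachment; 5 hr compound; 2 hr RT substrate; dual-emission fluorescence.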

[13] = qHTS assay to identify small molecule agonists of the endoplasmic reticulum stress response signaling pathway - cell viability counter screen (AID 1159517; calls by dose curve)
Method in brief: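 CellTiter-Glo was added to wells already read for beta-lactamase FRET, and luminescence was recorded 30 min later. Cells: ESRE-bla HeLa, 1,500 per well, compound exposure 5 hr at 37 C.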

[14] = qHTS assay to identify small molecule antagonists of the retinoid-related orphan receptor gamma (ROR-gamma) signaling pathway - cell viability counter screen (AID 1159520); note: nearly all actives have a fitted effect of over 50% in size
Method in brief: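 Tet-on ROR gamma CHO cells (1,000/well) were plated 4 hr, given compounds in DMSO for 2 hr at 37 C, then induced with 1 uM final doxycycline for 16 hr. Viability was read as ATP by CellTiter-Glo luminescence after 30 min.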

[15] = qHTS assay to identify small molecule agonists of the AP-1 signaling pathway (AID 1159526; calls by dose curve)
[16] = qHTS assay to identify small molecule agonists of the farnesoid-X-receptor (FXR) signaling pathway - cell viability counter screen (AID 743218); note: nearly all actives have a fitted effect of over 45% in size
Method in brief: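 In GeneBLAzer FXR-UAS-bla HEK 293T cells, compounds act for 16 h at 37 C. Cell viability is then scored in the reporter wells by CellTiter-Glo, 30 min at RT, luminescence.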

[17] = qHTS assay to identify small molecule agonists of the AP-1 signaling pathway - cell viability counter screen (AID 1159525; calls by dose curve; note: nearly all actives have a fitted effect of over 55% in size)
Method in brief: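 ME-180 AP-1-bla, 2500 cells/well, Opti-MEM + 0.5% dialyzed FBS; overnight 37 °C; cpd 15-pt titration, 5 h 37 °C; CellTiter-Glo 30 min RT; luminescence read; normalised to TOAB and DMSO controls.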

[18] = biological target: Vitamin D3 receptor (Homo sapiens) (UniProt P11473); assay: qHTS assay to identify small molecule agonists of the vitamin D receptor (VDR) signaling pathway (AID 743222; calls by dose curve)
Method in brief: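 Agonist activity measured in VDR-bla reporter cells. Exposure 16 h, 37C, 5% CO2; detection by B/G FRET substrate, 2 h RT.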

[19] = biological target: Nuclear receptor ROR-gamma (Homo sapiens) (UniProt P51449); assay: qHTS assay to identify small molecule antagonists of the retinoid-related orphan receptor gamma (ROR-gamma) signaling pathway (AID 1159521)
Method in brief: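 Cells were plated, rested 4 h at 37 C, exposed to compounds for 2 h, then given 1 uM final doxycycline hyclate to induce RORγ expression. After 16 h, ONE-Glo luminescence from the ROR response element reporter was measured.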

Measured: Potency

Peroxisome proliferator-activated receptor delta (Homo sapiens), sequence (Q03181 whole entry, looked up): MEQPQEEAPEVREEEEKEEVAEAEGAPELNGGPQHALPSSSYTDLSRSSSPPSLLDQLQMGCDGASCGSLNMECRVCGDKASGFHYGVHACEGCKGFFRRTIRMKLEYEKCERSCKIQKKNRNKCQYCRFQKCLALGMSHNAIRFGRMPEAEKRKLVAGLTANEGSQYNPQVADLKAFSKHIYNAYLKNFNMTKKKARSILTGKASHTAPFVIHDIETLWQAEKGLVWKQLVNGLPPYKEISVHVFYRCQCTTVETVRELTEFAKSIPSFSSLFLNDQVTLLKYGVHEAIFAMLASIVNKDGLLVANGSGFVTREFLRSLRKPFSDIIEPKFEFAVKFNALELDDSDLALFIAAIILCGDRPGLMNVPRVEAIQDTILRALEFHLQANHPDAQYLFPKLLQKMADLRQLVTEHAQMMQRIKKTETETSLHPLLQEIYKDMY
Vitamin D3 receptor (Homo sapiens), sequence (P11473 whole entry, looked up): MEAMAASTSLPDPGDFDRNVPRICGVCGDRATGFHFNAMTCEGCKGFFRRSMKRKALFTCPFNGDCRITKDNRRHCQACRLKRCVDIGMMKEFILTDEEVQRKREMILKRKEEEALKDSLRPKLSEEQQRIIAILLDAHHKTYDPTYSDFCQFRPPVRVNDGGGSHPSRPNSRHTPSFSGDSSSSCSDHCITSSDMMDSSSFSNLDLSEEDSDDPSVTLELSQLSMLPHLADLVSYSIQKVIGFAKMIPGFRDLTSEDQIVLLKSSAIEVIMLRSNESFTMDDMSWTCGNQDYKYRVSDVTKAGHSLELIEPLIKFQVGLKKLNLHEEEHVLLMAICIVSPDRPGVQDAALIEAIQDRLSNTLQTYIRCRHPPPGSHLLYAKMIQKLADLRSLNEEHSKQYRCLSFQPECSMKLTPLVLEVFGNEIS
Bile acid receptor (Homo sapiens), sequence (Q96RI1 whole entry, looked up): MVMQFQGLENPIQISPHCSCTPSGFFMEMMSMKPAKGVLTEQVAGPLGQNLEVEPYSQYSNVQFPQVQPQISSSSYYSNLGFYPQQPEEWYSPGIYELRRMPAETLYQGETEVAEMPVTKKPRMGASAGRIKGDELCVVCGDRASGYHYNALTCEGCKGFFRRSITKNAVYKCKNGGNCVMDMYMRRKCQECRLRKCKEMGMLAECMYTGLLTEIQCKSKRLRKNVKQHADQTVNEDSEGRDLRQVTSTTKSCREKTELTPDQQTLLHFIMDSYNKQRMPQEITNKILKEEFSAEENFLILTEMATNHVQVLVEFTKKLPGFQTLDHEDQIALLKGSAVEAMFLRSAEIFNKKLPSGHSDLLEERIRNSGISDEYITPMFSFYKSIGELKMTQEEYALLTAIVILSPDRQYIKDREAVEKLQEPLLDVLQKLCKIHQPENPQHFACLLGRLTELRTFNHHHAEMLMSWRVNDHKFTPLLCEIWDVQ

O[C@@H]1CO[C@H]2[C@@H]1OC[C@@H]2O
not listed: [16] | [17] | [18] | [19]
inactive: all other assays above

CNC(=O)c1cnn(-c2nc(N)c3ncn([C@@H]4O[C@H](CO)[C@@H](O)[C@H]4O)c3n2)c1
not listed: [2] | [4] | [5] | [6] | [8] | [18] | [19]
inactive: all other assays above

C=CCc1ccccc1OCC(O)CNC(C)C (stereo not drawn)
not listed: [5] | [6] | [19]
inactive: all other assays above

Cc1cc(C)c(N)cc1C
not listed: [4] | [6] | [10] | [17]
inactive: all other assays above
